Results as given in PubChem BioAssay (NCATS).
Inconclusive results are not listed. Activity calls are given as the source filed them. Unless noted, calls follow the shape of the dose curve; as a rule, active = well fitted curve in the direction sought with a large enough effect; inconclusive = small, poorly fitted or top-dose-only effect, or another doubt; inactive = no such curve, though single readings can be large; an effect the other way counts as inactive or inconclusive.

Key:
[1] = molecular target: Lysosomal acid glucosylceramidase (Homo sapiens) (UniProt P04062); test: Glucocerebrosidase-p2 (AID 348; in the data active = potency below about 10 µM; also: potency is read from the fitted curve at half-maximal effect); conditions: purified GBA, blue fluorogenic substrate, 40 min
Procedure, shortened: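 Normal human glucocerebrosidase (0.2 nM) with blue fluorogenic substrate (80 uM final) in citrate/phosphate pH 5.9 with 10mM sodium taurocholate, 0.01% tween-20; 40 min RT, NaOH/glycine stop; fluorescence Ex 365/Em 440; AC50 from a titration from 0.6 nM upwards.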

[2] = AP1 Signaling Pathway (AID 357; active = well fitted curve in either direction with a large enough effect, not every such curve was filed as active; also: % is scaled to controls: 0 for no effect and ±100 for the full control effect); conditions: ME-180 AP-1-bla reporter, EGF-induced, beta-lactamase ratio, 5 h; at 7.69 µM (top of the series) unless noted
Procedure, shortened: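 AP-1-bla ME-180 cells with beta-lactamase reporter under AP-1 response element, stimulated with EC50 EGF; compounds titrated, 5 hours at 37 degrees Celsius. CCF4 read at 460/530 nm ratio; positive and negative modulators judged by AC50.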

[3] = molecular target: Cytochrome P450 1A2 (Homo sapiens) (UniProt P05177); test: p450-cyp1a2 (AID 410; calls by dose curve; also: potency is read from the fitted curve at half-maximal effect); conditions: recombinant CYP1A2, luciferin-ME demethylation, luminescence; series mostly up to 57 µM
Procedure, shortened: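 O-Demethylation of luciferin 6' methyl ether by human CYP1A2 is monitored as luciferase luminescence. Substrate sits at Km (100uM); enzyme is 20nM. Values are scaled to 57 uM furafylline as maximal inhibition.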

[4] = NFAT Signaling Pathway (AID 444; active = well fitted curve in either direction with a large enough effect, not every such curve was filed as active;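 also: carbachol stimulus at about its EC50 of 1 µM final; % is scaled to controls: 0 for no effect and ±100 for the full control effect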); conditions: Jurkat NFAT-bla M1, carbachol, beta-lactamase ratio, 5 h; at 7.69 µM (top of the series) unless noted
Procedure, shortened: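 Jurkat cells carrying an NFAT-driven β-lactamase reporter and co-transfected muscarinic M1 receptor were treated with compound plus carbachol (1 uM final, an EC50 level) for 5 h at 37 °C. CCF4 loading followed for 1 h at RT; 460/530 nm ratio gave %activity.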

[5] = Stat Signaling Pathway (AID 446; active = well fitted curve in either direction with a large enough effect, not every such curve was filed as active;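 also: ME-180 cervical cancer cells given 40 pM IL-6 alongside compound; SIE-controlled beta-lactamase reporter measured as 460/530 nm FRET emission ratio; % is scaled to controls: 0 for no effect and ±100 for the full control effect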); conditions: ME-180 (cervical carcinoma) SIE beta-lactamase reporter, IL-6 stimulated, 5 h; at 7.69 µM (top of the series) unless noted
Procedure, shortened: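 Normalization used AC90 stimulation (300 pM IL-6) and AC90 inhibition (125 nM pan-JAK inhibitor at 40 pM IL-6). The underlying signal is SIE-driven beta-lactamase in ME-180 cells after 5 h IL-6 exposure with compound.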

[6] = molecular target: Glucocorticoid receptor (Homo sapiens) (UniProt P04150); test: GR-GFP Redistribution (AID 450;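 active = compounds whose dose series gives a full or clear partial fitted curve of increased nuclear translocation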; also: potency is read from the fitted curve at half-maximal effect); conditions: U2OS GR-GFP nuclear translocation, laser cytometry, 2 h
[7] = molecular target: Glucocorticoid receptor (Homo sapiens) (UniProt P04150); test: GR-EFC Redistribution (AID 451; calls by dose curve; also: potency is read from the fitted curve at half-maximal effect); conditions: CHO-K1 GR-EFC translocation, beta-gal luminescence, 2 h
Procedure, shortened: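 CHO-K1 cells stably expressing nuclear-localized β-gal enzyme acceptor and GR fused C-terminally to the enzyme donor fragment; ligand-driven nuclear translocation restores β-gal by complementation. Compounds titrated up to 46 uM final, 2 h at 37 °C; luminescence read.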

[8] = molecular target: Mitogen-activated protein kinase 10 (Mus musculus) (UniProt Q61831); test: JNK3 AlphaScreen Assay (AID 530; active = well fitted curve in either direction with a large enough effect, not every such curve was filed as active;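 also: kinase came from lysate of stimulated human HepG2 cells; signal reports phosphorylation of biotinylated GST-cJun 1-79 at Ser73 with 10 µM ATP; % is scaled to controls: 0 for no effect and ±100 for the full control effect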); conditions: JNK3 lysate, c-Jun phosphorylation; series mostly up to 57.1 µM
Procedure, shortened: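 Phosphorylation of biotinylated GST-cJun(1-79) at Ser73 is measured by AlphaScreen proximity luminescence. Enzyme is JNK3 in HepG2 lysates activated with interleukin-1beta and tumor necrosis factor alpha; ATP is 10 uM final.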

[9] = molecular target: 3',5'-cyclic-AMP phosphodiesterase 4B (Homo sapiens) (UniProt Q07343); test: qHTS Assay for Inhibitors of PDE-IV (AID 607; active = well fitted activation curve with a large enough effect in the main read-out, with a control signal flat, not every such curve was filed as active; also: % of control where 0% means no effect); conditions: HEK293 ACTOne CNG channel cells, membrane potential fluorescence; series mostly up to 22.9 µM
Procedure, shortened: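 HEK293 ACTOne cells with CNG channel (1000/well), endogenous PDE4; membrane potential dye, compounds up to 22.9 uM final. Fluorescence Ex 535/Em 590; RO 20-1724 (100 uM final) as reference.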

[10] = qHTS Assay for Lipid Storage Modulators (AID 1519; calls by dose curve); conditions: Drosophila S3 cells, BODIPY lipid droplet/cell ratio, laser cytometry, cells loaded with oleic acid; for activity change, negative = inhibition: at 57.5 µM (top of the series)
Procedure, shortened: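 Cells seeded at 5,000 per well were treated with compounds over a concentration series and loaded with oleic acid (400 uM, as added). Lipid droplet fluorescence (488 nm excitation, 500-530 nm channel) was read by laser-scanning cytometry and normalized to 20 uM Triacsin C.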

[11] = molecular target: Dual specificity protein kinase CLK4 (Homo sapiens) (UniProt Q9HAZ1); test: qHTS Assay for Inhibitors of CDC-like Kinase 4 (Kinase-Glo Assay) (AID 1770); conditions: recombinant Clk4, Kinase-Glo ATP depletion luminescence; series mostly up to 66.7 µM; also: % is scaled to controls: 0 for no effect and ±100 for the full control effect; nearly all actives have a fitted effect of over 65% in size
Procedure, shortened: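 Inhibition was judged from remaining ATP, measured by Ultra-Glo luciferase bioluminescence after Clk4 (25 nM) had acted on RS peptide at 1 uM ATP for 4.5 hours, room temperature.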

[12] = molecular target: Dual specificity protein kinase CLK4 (Homo sapiens) (UniProt Q9HAZ1); test: qHTS Assay for Inhibitors of CDC-like Kinase 4 (ADP-Glo Assay) (AID 1771); conditions: recombinant CLK4, ADP-Glo luminescence; series mostly up to 80 µM; also: % is scaled to controls: 0 for no effect and ±100 for the full control effect; nearly all actives have a fitted effect of over 70% in size
Procedure, shortened: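 Compounds are pin-transferred onto substrate mix (100 uM RS peptide, 1 uM ATP), then 25 nM Clk4 is added. After 1 hr at room temperature, ADP-Glo reagent runs 45 min, detection reagent 30 min, then luminescence is read.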

[13] = molecular target: Dual specificity protein kinase CLK4 (Homo sapiens) (UniProt Q9HAZ1); test: qHTS Assay for Inhibitors of CDC-like Kinase 4 (ADP-FP Assay) (AID 1795); conditions: Transcreener ADP fluorescence polarization; series mostly up to 50 µM;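 also: recombinant human CLK4 phosphorylating RS repeat peptide at 1 µM ATP; % is scaled to controls: 0 for no effect and ±100 for the full control effect; nearly all actives have a fitted effect of over 60% in size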
Procedure, shortened: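 Inhibition of ADP formation by 6.25 nM Clk4 is measured using 1 uM ATP and 100 uM RS repeat peptide over one hour. Produced ADP displaces a fluorescent tracer from antibody, lowering polarization.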

[14] = molecular target: Ubiquitin carboxyl-terminal hydrolase 1 (Homo sapiens) (UniProt O94782); test: Inhibitors of USP1/UAF1: Pilot qHTS (AID 504865); conditions: purified USP1/UAF1, Ub-rhodamine cleavage fluorescence; series mostly up to 54.9 µM;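 also: rhodamine fluorescence freed from ubiquitin-rhodamine substrate followed over time; top concentration of the series differs between compounds; % is scaled to controls: 0 for no effect and ±100 for the full control effect; nearly all actives have a fitted effect of over 35% in size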
Procedure, shortened: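 Kinetic fluorescence assay: 1nM USP1/UAF1, 15 min compound preincubation, then 150nM Ub-Rho; 480/540 nm.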

[15] = Primary qHTS for small molecule stabilizers of the endoplasmic reticulum resident proteome: Secreted ER Calcium Modulated Protein (SERCaMP) assay (AID 1508630); conditions: SH-SY5Y GLuc-SERCaMP (Gaussia luciferase released on ER calcium loss) secretion, thapsigargin, luminescence; series mostly up to 38.4 µM; also: % is scaled to controls: 0 for no effect and ±100 for the full control effect
Procedure, shortened: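 The SH-SY5Y reporter protocol was run at 3 concentrations up to 38.3 uM (primary) or 11 concentrations (follow-up): 16 h compound, 100 nM thapsigargin for 4 h, then extracellular luciferase luminescence.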

[16] = molecular target: Cytochrome P450 3A4 (Homo sapiens) (UniProt P08684); test: qHTS Assay for Activators of Cytochrome P450 3A4 (AID 885); conditions: recombinant CYP3A4, Luciferin-PPXE luminescence, 60 min; series mostly up to 57.1 µM; also: nearly all actives have a fitted effect of over 65% in size
Procedure, shortened: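 Human CYP3A4 dealkylates Luciferin-PPXE to luciferin, which luciferase detection converts to light. Substrate was at its KM (25uM), buffer 200mM KPO4, reaction 60 min at RT.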

[17] = molecular target: Rap guanine nucleotide exchange factor 3 (Homo sapiens) (UniProt O95398); test: Confirmatory qHTS for antagonist of cAMP-regulated guanine nucleotide exchange factor 3 (EPAC1) (AID 1645880); conditions: EPAC1 Rap1B-BODIPY-GDP exchange, fluorescence; series mostly up to 115 µM;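 also: plate controls were DMSO only for no effect and full effect of the ATA control for full effect; nearly all actives have a fitted effect of over 55% in size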
Procedure, shortened: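 Released BODIPY-GDP fluoresces less than Rap1-bound BODIPY-GDP; the signal is followed at 480/540 nm at 5-min intervals over 30 min, after 5 min at room temperature. Reactions contain 100 nM EPAC1, 250 nM RAP1B-BODIPY-GDP and 50 uM GDP; results are normalized to ATA and DMSO.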

[18] = molecular target: Rap guanine nucleotide exchange factor 3 (Homo sapiens) (UniProt O95398); test: Confirmatory qHTS for agonist of cAMP-regulated guanine nucleotide exchange factor 3 (EPAC1) (AID 1645881); conditions: EPAC1 Rap1B BODIPY-GDP exchange fluorescence, 100% = cAMP control response; series mostly up to 154 µM;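 also: EPAC1 catalysed release of BODIPY-GDP from Rap1B seen as fluorescence loss; nearly all actives have a fitted effect of over 75% in size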
[19] = molecular target: Rap guanine nucleotide exchange factor 4 (Homo sapiens) (UniProt Q8WZA2); test: Confirmatory qHTS for agonist of cAMP-regulated guanine nucleotide exchange factor 4 (EPAC2) (AID 1645884); conditions: EPAC2 GEF activity, Rap1B-BODIPY-GDP fluorescence, percent relative to cAMP agonist control; series mostly up to 154 µM;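 also: nucleotide exchange releases bodipy-GDP from Rap1 and this lowers its fluorescence; % is scaled to controls: 0 for no effect and ±100 for the full control effect; nearly all actives have a fitted effect of over 65% in size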
[20] = molecular target: Rap guanine nucleotide exchange factor 4 (Homo sapiens) (UniProt Q8WZA2); test: Confirmatory qHTS for antagonist of cAMP-regulated guanine nucleotide exchange factor 4 (EPAC2) (AID 1645885); conditions: EPAC2 Rap1B-BODIPY-GDP exchange fluorescence, biochemical; series mostly up to 114 µM; also: potency is read from the fitted curve at half-maximal effect; nearly all actives have a fitted effect of over 25% in size
[21] = measured here: cell count channel max response
[22] = measured here: lipid channel max response

Rap guanine nucleotide exchange factor 3 (Homo sapiens), sequence (O95398 whole entry, looked up): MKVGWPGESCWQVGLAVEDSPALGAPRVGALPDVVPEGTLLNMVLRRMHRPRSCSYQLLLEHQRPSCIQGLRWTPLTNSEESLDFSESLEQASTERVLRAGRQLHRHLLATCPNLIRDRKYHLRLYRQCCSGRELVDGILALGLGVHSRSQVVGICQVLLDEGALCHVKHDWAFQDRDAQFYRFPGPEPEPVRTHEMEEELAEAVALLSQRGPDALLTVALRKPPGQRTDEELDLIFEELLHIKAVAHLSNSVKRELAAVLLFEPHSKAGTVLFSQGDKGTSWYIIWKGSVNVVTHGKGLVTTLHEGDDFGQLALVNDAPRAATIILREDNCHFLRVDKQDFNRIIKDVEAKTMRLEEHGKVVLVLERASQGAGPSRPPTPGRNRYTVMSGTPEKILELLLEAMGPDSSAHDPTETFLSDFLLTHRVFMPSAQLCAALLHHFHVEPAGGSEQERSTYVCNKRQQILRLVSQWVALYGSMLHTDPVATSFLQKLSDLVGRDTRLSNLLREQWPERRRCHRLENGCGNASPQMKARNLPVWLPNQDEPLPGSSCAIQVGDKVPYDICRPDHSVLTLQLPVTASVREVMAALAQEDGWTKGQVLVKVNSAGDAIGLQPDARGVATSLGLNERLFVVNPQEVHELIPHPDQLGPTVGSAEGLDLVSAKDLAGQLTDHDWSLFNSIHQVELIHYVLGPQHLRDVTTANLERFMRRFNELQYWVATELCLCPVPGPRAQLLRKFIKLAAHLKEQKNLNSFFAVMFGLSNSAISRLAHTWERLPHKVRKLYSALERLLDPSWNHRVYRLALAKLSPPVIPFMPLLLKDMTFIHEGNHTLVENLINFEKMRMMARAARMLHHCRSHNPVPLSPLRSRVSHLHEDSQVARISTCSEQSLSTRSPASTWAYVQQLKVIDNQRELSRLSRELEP
Rap guanine nucleotide exchange factor 4 (Homo sapiens), sequence (Q8WZA2 whole entry, looked up): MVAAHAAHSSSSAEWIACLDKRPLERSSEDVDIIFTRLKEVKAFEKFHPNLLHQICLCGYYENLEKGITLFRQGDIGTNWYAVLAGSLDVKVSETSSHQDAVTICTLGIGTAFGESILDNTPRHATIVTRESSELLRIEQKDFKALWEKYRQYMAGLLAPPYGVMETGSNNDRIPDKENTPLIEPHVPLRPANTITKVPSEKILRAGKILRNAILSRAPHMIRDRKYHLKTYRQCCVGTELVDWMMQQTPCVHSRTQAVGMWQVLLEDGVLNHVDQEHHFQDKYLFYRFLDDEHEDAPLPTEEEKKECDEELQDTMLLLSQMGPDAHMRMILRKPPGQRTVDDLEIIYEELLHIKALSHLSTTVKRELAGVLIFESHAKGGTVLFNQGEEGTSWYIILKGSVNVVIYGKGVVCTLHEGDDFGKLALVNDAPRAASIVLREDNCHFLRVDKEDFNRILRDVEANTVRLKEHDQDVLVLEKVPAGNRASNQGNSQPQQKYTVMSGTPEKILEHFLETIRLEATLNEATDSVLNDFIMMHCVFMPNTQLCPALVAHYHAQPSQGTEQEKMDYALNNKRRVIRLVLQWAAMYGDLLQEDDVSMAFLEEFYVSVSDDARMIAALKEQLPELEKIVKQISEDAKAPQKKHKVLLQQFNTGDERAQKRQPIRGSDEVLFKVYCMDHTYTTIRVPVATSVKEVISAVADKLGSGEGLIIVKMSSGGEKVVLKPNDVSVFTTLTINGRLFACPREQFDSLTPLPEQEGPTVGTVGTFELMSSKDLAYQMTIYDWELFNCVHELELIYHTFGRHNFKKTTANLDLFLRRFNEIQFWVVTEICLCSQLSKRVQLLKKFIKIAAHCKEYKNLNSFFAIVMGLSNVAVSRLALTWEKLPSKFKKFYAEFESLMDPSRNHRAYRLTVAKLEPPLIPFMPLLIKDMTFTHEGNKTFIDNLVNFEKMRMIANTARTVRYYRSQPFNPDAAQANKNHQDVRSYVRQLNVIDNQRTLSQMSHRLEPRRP
3',5'-cyclic-AMP phosphodiesterase 4B (Homo sapiens), sequence (Q07343 whole entry, looked up): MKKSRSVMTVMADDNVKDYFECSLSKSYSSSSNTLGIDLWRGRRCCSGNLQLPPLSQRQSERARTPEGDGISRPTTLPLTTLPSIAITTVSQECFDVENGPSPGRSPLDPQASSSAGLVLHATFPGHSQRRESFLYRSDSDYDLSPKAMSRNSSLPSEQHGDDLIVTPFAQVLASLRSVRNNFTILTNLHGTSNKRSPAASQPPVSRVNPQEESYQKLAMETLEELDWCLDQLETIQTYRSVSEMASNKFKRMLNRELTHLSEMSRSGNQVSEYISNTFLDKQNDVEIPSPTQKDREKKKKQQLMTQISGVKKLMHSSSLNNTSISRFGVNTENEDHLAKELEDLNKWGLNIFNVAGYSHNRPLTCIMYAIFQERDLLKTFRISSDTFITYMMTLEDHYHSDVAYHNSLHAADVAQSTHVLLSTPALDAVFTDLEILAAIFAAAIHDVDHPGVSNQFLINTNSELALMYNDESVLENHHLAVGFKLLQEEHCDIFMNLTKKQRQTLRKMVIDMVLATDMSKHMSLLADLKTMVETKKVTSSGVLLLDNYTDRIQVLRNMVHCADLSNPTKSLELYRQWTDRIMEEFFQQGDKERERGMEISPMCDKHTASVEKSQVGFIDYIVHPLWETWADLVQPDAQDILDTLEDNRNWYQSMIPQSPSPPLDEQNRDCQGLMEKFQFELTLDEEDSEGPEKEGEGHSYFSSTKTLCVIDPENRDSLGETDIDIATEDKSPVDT
Ubiquitin carboxyl-terminal hydrolase 1 (Homo sapiens), sequence (O94782 whole entry, looked up): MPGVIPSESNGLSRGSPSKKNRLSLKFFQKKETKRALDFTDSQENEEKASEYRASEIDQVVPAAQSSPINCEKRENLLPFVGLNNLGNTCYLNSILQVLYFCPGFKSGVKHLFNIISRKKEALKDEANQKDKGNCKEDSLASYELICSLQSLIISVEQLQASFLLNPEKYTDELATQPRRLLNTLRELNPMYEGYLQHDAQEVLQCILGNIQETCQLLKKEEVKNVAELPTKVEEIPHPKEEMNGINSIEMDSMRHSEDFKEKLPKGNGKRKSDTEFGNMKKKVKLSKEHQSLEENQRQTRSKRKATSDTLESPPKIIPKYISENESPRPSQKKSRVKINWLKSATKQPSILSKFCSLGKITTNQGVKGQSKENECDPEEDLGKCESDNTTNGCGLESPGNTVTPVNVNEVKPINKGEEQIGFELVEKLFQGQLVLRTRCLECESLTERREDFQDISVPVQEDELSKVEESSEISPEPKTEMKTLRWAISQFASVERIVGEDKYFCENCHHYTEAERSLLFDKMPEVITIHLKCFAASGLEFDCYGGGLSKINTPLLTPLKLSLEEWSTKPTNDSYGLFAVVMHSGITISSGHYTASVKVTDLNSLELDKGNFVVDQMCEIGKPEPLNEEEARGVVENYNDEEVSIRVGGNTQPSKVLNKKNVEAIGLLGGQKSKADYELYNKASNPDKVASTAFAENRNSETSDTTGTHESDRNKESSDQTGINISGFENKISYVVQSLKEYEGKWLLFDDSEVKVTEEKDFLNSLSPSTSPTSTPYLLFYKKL
Glucocorticoid receptor (Homo sapiens), sequence (P04150 whole entry, looked up, the tested form may be a part): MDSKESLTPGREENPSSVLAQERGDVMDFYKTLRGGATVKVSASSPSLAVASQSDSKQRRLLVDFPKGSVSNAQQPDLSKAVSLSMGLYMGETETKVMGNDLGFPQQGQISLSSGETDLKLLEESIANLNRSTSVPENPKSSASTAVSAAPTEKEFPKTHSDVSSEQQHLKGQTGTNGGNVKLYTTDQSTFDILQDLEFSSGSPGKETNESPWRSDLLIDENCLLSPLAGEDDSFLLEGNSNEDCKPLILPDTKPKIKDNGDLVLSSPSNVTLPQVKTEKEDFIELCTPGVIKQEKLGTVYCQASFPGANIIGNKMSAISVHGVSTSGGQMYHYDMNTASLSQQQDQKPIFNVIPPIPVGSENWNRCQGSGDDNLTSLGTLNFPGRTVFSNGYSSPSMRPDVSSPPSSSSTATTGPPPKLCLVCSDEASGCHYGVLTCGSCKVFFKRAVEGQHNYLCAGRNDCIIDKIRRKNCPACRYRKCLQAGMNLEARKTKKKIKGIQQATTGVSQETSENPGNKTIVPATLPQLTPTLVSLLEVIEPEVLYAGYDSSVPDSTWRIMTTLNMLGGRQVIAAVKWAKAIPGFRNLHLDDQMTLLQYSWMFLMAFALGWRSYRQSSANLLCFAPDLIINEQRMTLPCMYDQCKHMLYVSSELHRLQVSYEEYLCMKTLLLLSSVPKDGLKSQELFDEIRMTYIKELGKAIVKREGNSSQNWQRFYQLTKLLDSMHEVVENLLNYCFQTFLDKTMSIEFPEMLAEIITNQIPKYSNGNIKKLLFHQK
Lysosomal acid glucosylceramidase (Homo sapiens), sequence (P04062 whole entry, looked up): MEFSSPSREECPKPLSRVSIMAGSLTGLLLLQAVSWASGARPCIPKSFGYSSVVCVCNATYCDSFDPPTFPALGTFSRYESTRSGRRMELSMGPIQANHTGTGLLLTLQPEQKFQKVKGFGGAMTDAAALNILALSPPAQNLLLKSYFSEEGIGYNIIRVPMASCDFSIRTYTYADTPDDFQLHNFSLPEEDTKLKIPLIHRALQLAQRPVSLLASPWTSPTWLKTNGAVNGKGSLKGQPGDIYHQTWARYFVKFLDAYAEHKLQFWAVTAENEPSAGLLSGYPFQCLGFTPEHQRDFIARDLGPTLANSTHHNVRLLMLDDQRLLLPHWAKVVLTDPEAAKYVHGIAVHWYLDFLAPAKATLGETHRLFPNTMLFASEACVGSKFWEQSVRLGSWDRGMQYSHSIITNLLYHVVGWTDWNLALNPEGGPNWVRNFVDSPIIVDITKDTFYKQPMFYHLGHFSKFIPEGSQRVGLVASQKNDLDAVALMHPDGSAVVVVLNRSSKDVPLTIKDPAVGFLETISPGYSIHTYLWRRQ

With `Cc1noc(C)c1-c1cc(N(C)Cc2ccco2)ncn1` the Potency [1] was > 11.4 µM (inactive), the activity change, negative = inhibition [2] was 1.26% (inactive) and the Potency [3] was 3.16 µM (active). For the same molecule, the activity change, negative = inhibition [4] was -16% (inactive), the activity, negative = inhibition [5] was 6.33% (inactive) and the Potency [6] was > 46 µM (inactive). For the same molecule, the Potency [7] was > 46 µM (inactive), the outcome [8] was “inactive” and the Potency [9] was “inactive”. The activity change, negative = inhibition [10] was 2.86% (inactive), the max response [10, 21] was 13.8% and the max response [10, 22] was 17.9%. For the same molecule, the Potency [11] was “inactive”, the Potency [12] was “inactive” and the Potency [13] was “inactive”. For the same molecule, the Potency [14] was “inactive” and the Potency [15] was “inactive”.
For `Cn1c(=O)c(-c2ccc(Cl)cc2)nc2cnc(Oc3cccc(Cl)c3)nc21`, the Potency [1] was > 11.4 µM (inactive), the activity change, negative = inhibition [2] was -7.62% (inactive) and the Potency [3] was 0.251 µM (active). For the same molecule, the activity change, negative = inhibition [4] was -6.5% (inactive), the activity, negative = inhibition [5] was -0.313% (inactive) and the Potency [6] was > 9.22 µM (inactive). The Potency [7] was > 46 µM (inactive), the outcome [8] was “inactive” and the Potency [9] was “inactive”. The activity change, negative = inhibition [10] was 5.31% (inactive), the max response [10, 21] was 11.8% and the max response [10, 22] was 14.2%. For the same molecule, the Potency [11] was “inactive”, the Potency [12] was “inactive” and the Potency [13] was “inactive”. The Potency [14] was “inactive” and the Potency [15] was “inactive”.
With `O=C(c1cnccn1)N1CCC[C@@]2(CCN(C(c3ccccc3)c3ccccc3)C2)C1` the Potency [1] was > 11.4 µM (inactive), the activity change, negative = inhibition [2] was 0.193% (inactive) and the Potency [3] was 15.8 µM (active). The activity change, negative = inhibition [4] was 11.2% (inactive), the activity, negative = inhibition [5] was 16.5% (inactive) and the Potency [7] was > 46 µM (inactive). For the same molecule, the outcome [8] was “inactive”, the Potency [9] was “inactive” and the Potency [16] was “inactive”. For the same molecule, the activity change, negative = inhibition [10] was -1.1% (inactive), the max response [10, 21] was 3.2% and the max response [10, 22] was 5.21%. For the same molecule, the Potency [15] was “inactive”, the Potency [17] was “inactive” and the outcome [18] was “inactive”. For the same molecule, the outcome [19] was “inactive”.
With `Cc1nc2cnc(Oc3ccccc3)nc2n(C)c1=O` the Potency [1] was > 11.4 µM (inactive), the activity change, negative = inhibition [2] was -8.04% (inactive) and the Potency [3] was 12.6 µM (active). The activity change, negative = inhibition [4] was -5.98% (inactive), the activity, negative = inhibition [5] was -10.2% (inactive) and the Potency [6] was > 9.22 µM (inactive). For the same molecule, the Potency [7] was > 46 µM (inactive), the outcome [8] was “inactive” and the Potency [9] was “inactive”. The activity change, negative = inhibition [10] was 6.1% (inactive), the max response [10, 21] was 14.9% and the max response [10, 22] was 19.9%. The Potency [11] was “inactive”, the Potency [12] was “inactive” and the Potency [13] was “inactive”. The Potency [14] was “inactive” and the Potency [15] was “inactive”.
In the case of `O=C(Nc1ccccc1)N1CCCC2(CCN(C(=O)c3cc(C(F)(F)F)cc(C(F)(F)F)c3)CC2)C1`, the Potency [1] is reported as > 11.4 µM (inactive), the activity change, negative = inhibition [2] is reported as -28.2% (inactive) and the Potency [3] is reported as 31.6 µM (active). For the same molecule, the activity change, negative = inhibition [4] was 19.5% (inactive), the activity, negative = inhibition [5] was -14.9% (inactive) and the Potency [7] was > 46 µM (inactive). The outcome [8] was “inactive”, the Potency [16] was “inactive” and the activity change, negative = inhibition [10] was -0.939% (inactive). The max response [10, 21] was 16.6%, the max response [10, 22] was 17.1% and the Potency [15] was “inactive”. For the same molecule, the outcome [18] was “inactive”, the outcome [19] was “inactive” and the Potency [20] was 44.1 µM (active).
